According to PubChem BioAssay (Tox21):
Records with an inconclusive call do not appear. Calls of active or inactive are those of the source. Calls follow the shape of the dose curve; as a rule, active = well fitted cell-killing curve with a large enough effect in the repeat runs; inconclusive = weak or mixed curves, or effect the other way; inactive = no such curve, though single readings can be large or run the other way. Where a SMILES comes first, the peptide text is derived from it. [ ]: non-standard residue; d: D form. pGlu = O=C1CC[C@@H](C(=O)O)N1

Assay: qHTS assay to identify small molecule agonists of the farnesoid-X-receptor (FXR) signaling pathway - cell viability counter screen (AID 743218); also: nearly all actives have a fitted effect of over 45% in size
Settings: FXR-bla HEK293T viability, CellTiter-Glo luminescence, 16 h; series mostly up to 62.6 µM; viability change, negative = cytotoxic: at the top concentration
Source text: U.S. Tox21 Program National Center for Advancing Translational Sciences [NCATS] NIH Chemical Genomics Center [NCGC] U.S. Environmental Protection Agency [EPA] National Institutes of Environmental Health Sciences [NIEHS] National Toxicology Program [NTP] U.S. Food and Drug Administration [FDA] Tox21 Assay Overview: The farnesoid-X-receptor (FXR), a nuclear hormone receptor, is highly expressed in liver, intestine, kidney and adrenal cortex. Natural ligands of FXR are the bile acids (Cholic acid, Chenodeoxy cholic acid etc). FXR is an important regulator of diverse metabolic pathways, including the bile acid homeostasis, lipid and glucose metabolisms. FXR regulates the expression of target genes by binding either as a monomer or as a heterodimer with the retinoid X receptor (RXR). Numerous studies have reported that FXR exerts protective function during cholestasis, diabetes, liver regeneration, and cancer. To identify compounds that activate FXR signaling, GeneBLAzer FXR-UAS-bla HEK 293T cell line (Invitrogen, Carlsbad, CA) containing a beta-lactamase reporter gene under the control of a UAS response element was used to screen the Tox21 10K compound library. The cytotoxicity of the Tox21 compound library against the FXR-bla cell line was tested in parallel by measuring the cell viability using CellTiter-Glo assay in the same wells.
Tox21 Assay Protocol Summary: FXR-bla cells were dispensed at 5000 cells/5uL/well in 1536-well black wall/clear bottom plates using a Multidrop Combi (Thermo Fisher Scientific, Waltham, MA) dispenser. After the assay plates were incubated at 37 C and 5% CO2 for 5 h, 23 nL of compounds dissolved in DMSO, positive controls or DMSO only was transferred to the assay plate by a Pintool station (Kalypsys, San Diego, CA). The assay plates were incubated at 37C for 16 h. After 1 uL of LiveBLAzerTM B/G FRET substrate was added using a Bioraptr Flying Reagent Dispenser (FRD) workstation (Beckman Coulter, Indianapolis, IN), the plates were incubated at room temperature for 2 h, and fluorescence intensity was measured by an Envision plate reader (PerkinElmer, Shelton, CT). For cell viability readout that measures cytotoxicity, 4uL/well of CellTiter-Glo reagent was added into the assay plates using a Bioraptr FRD. After 30 min incubation at room temperature, the luminescence intensity in the plates was measured using a ViewLux plate reader (PerkinElmer).
% is scaled to controls: 0 for no effect and ±100 for the full control effect.

SMILES	viability change, negative = cytotoxic
CC(COc1ccccc1)NN (stereo not given)	-0.264% (inactive)
C=CCCCCCCCCC(=O)OCC	0.227% (inactive)
C[N+]1(C)CCCC(OC(=O)C(O)(c2ccccc2)c2ccccc2)C1 (stereo not given)	-3.16% (inactive)
Cc1cc(C)c(N=Nc2c(O)c(S(=O)(=O)O)cc3cc(S(=O)(=O)O)ccc23)cc1C	0.0024% [at 5.95 µM] (inactive)
CCNC(=O)[C@@H]1CCCN1C(=O)[C@H](CCCN=C(N)N)NC(=O)[C@H](CC(C)C)NC(=O)CNC(=O)[C@H](Cc1ccc(O)cc1)NC(=O)[C@H](CO)NC(=O)[C@H](Cc1c[nH]c2ccccc12)NC(=O)[C@H](Cc1cnc[nH]1)NC(=O)[C@@H]1CCC(=O)N1 ([pGlu]HWSYGLRP-NHEt)	3.25% (inactive)
CCOc1ccc2nc(S(N)(=O)=O)sc2c1	5.32% (inactive)
CC(=O)N1C[C@H](O)C[C@H]1C(=O)O	-15.4% (inactive)
CCOC(=O)C(=O)CCCCCCl	2.13% (inactive)
CC(CO)(CO)[N+](=O)[O-]	5.13% (inactive)
CN(C)CCN(C)CCN(C)C	-0.175% (inactive)
COc1cc2c(cc1OC)-c1cc3ccc(OC)c(OC)c3c[n+]1CC2	7.18% [at 81.1 µM] (inactive)
C=C[Si](OC(C)=O)(OC(C)=O)OC(C)=O	-0.0956% (inactive)
C=CN1CCCCCC1=O	15.3% (inactive)
COc1cc(C(=O)OC(COCCC(C)C)CN2CCOCC2)cc(OC)c1OC (stereo not given)	6.31% (inactive)
CC(C)(CCC(=O)O)C(=O)O	13.7% [at 81.1 µM] (inactive)
CC1=C(C/C=C(\C)CCC[C@H](C)CCC[C@H](C)CCCC(C)C)C(=O)c2ccccc2C1=O	12.2% (inactive)
CC[N+](C)(CC)CCOC(=O)C1c2ccccc2Oc2ccccc21	12.2% (inactive)
N[C@@H](CCC(=O)O)C(=O)O	-5.18% (inactive)
CN(C)CCCN(C)CCCN(C)C	-21.5% (inactive)
Nc1c2c(nc3c1CCC3)CCCC2	0.37% (inactive)

SMILES	viability change, negative = cytotoxic
CC1=NN(c2cc(S(=O)(=O)O)ccc2Cl)C(=O)C1N=Nc1ccccc1 (stereo not given)	-2.17% (inactive)
CC(C)(C)c1ccc(-c2ccc(C(C)(C)C)cc2)cc1	2.27% (inactive)
O=S(=O)(O)c1cccc2c(S(=O)(=O)O)cccc12	1.47% (inactive)
C1CCC2(CCCCO2)OC1	-1.44% (inactive)
CC12CCC(C(=O)C1=O)C2(C)C (stereo not given)	0.167% [at 81.1 µM] (inactive)
CCCCS(=O)(=O)N[C@@H](Cc1ccc(OCCCCC2CCNCC2)cc1)C(=O)O	1.85% (inactive)
CO[C@@]1(NC(=O)CSC[C@@H](N)C(=O)O)C(=O)N2C(C(=O)O)=C(CSc3nnnn3C)CS[C@@H]21	6.49% (inactive)
Cc1ccc(C(=O)Nc2ccc(S(=O)(=O)O)c3cc(S(=O)(=O)O)cc(S(=O)(=O)O)c23)cc1NC(=O)c1cccc(NC(=O)Nc2cccc(C(=O)Nc3cc(C(=O)Nc4ccc(S(=O)(=O)O)c5cc(S(=O)(=O)O)cc(S(=O)(=O)O)c45)ccc3C)c2)c1	11.6% (inactive)
COc1ccnc(CS(=O)c2nc3cc(OC(F)F)ccc3[nH]2)c1OC (stereo not given)	2.23% [at 81.1 µM] (inactive)
Cc1ccc(-c2ncc(Cl)cc2-c2ccc(S(C)(=O)=O)cc2)cn1	1.91% (inactive)
CCN(Cc1ccccc1)c1ccccc1	20.1% (inactive)
CCN1CCOCC1	-2.92% (inactive)
CCCCCCCCCCCCCCCCCCO	11.1% (inactive)
CO[Si](C)(OC)c1ccccc1	0.0355% (inactive)
CC(C)C(=O)OC(=O)C(C)C	-10.5% (inactive)
CC/C=C\CCOC(C)OCC (stereo not given)	-5.36% (inactive)
CC(C)CCCO	-3.99% (inactive)
CC[N+](CC)(CC(=O)Nc1c(C)cccc1C)Cc1ccccc1 (tested in a mixture with another compound)	0.895% (inactive)
[K+]	-3.17% (inactive)
C[C@H]1C[C@H]2[C@@H]3CCC4=CC(=O)C=C[C@]4(C)[C@H]3C(=O)C[C@]2(C)[C@@]1(O)C(=O)CO	-6.43% (inactive)
